Screens (PubChem)
Giardia killer – Giardia lamblia killing. AID 540267. activity change, % at 7.66 µM, hits read low. hit rate 0.15% among 340,000. Giardia lamblia trophozoite viability; in the data active = activity change below about -80%; inconclusive = between about -30% and that limit;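 note: parasites exposed to compound for two days anaerobically before the ATP read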
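Luminescence from cellular ATP indicates surviving trophozoites (100 cells/well) following 48 hrs anaerobic compound treatment at 37 deg C; signal develops 15-30 min at room temperature.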
TDP1 cell CPT – growth inhibition of DT40 Tdp1-/-;hTDP1 cells with camptothecin (screen for TDP1 inhibitors); chicken DT40 Tdp1-/-;hTDP1 cells + 20 nM CPT, ATP luminescence, 48 h; AID 686979; Potency, µM (top dose mostly 46.2 µM), for inactives: top-dose activity change, negative = growth inhibition, actives largely listed as inhibitors; hit rate 12% among 420,000; note: potency is the fitted concentration of half-maximal effect; nearly all actives have a fitted effect of over 55% in size
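Cell growth measured by CellTiter-Glo luminescence after a minimum 48 h, 37 C compound exposure with 20 nM CPT in Tdp1-knockout DT40 cells stably expressing hTDP1, seeded 400/well; qHTS titration format.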
ELG1 repair inh – ELG1-dependent DNA repair inhibition. hit rate 2.3% among 330,000. HEK293T ELG1-luciferase reporter, luminescence, 16 h; DNA damage induced by 5-fluorouridine. Potency, µM (titrated, usually from 46.1 µM), inactives show at the top dose activity change, negative = inhibition, hits mostly inhibitors. AID 504467; note: potency is the fitted concentration of half-maximal effect; nearly all actives have a fitted effect of over 55% in size
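DMSO vehicle served as the neutral condition. Each well held 2,000 cells given 5-fluorouridine plus compound; after 16 hr at 37 °C/5% CO2, ONE-Glo was added and luciferase measured 30 min later.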
DT40 TDP1 no CPT – qHTS for Inhibitors of human tyrosyl-DNA phosphodiesterase 1 (TDP1): qHTS in cells in absence of CPT; DT40 Tdp1-/- hTDP1 cells, no CPT, ATP luminescence, 48 h; Potency, µM (doses to about 46.2 µM), inactives show at the highest dose activity change, negative = growth inhibition, actives largely listed as inhibitors; hit rate 15% among 420,000; AID 686978, 2013; note: potency is the fitted concentration of half-maximal effect; nearly all actives have a fitted effect of over 55% in size
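A cellular qHTS used chicken DT40 cells lacking endogenous Tdp1 but carrying stably transfected human TDP1. Compounds were applied without camptothecin, and cell growth kinetics were judged by ATP-dependent luminescence after ≥48 hr.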
TDP1 block – blocks human tyrosyl-DNA phosphodiesterase 1; Q9NUW8; AID 485290; hit rate 0.28% among 350,000; Potency, µM (series often up to 130 µM), for inactives: top-dose activity change, negative = inhibition, hits mostly inhibitors; recombinant TDP1, AlphaScreen DNA substrate cleavage; note: potency is the fitted concentration of half-maximal effect; nearly all actives have a fitted effect of over 40% in size
Target sequence (Q9NUW8 whole entry, looked up): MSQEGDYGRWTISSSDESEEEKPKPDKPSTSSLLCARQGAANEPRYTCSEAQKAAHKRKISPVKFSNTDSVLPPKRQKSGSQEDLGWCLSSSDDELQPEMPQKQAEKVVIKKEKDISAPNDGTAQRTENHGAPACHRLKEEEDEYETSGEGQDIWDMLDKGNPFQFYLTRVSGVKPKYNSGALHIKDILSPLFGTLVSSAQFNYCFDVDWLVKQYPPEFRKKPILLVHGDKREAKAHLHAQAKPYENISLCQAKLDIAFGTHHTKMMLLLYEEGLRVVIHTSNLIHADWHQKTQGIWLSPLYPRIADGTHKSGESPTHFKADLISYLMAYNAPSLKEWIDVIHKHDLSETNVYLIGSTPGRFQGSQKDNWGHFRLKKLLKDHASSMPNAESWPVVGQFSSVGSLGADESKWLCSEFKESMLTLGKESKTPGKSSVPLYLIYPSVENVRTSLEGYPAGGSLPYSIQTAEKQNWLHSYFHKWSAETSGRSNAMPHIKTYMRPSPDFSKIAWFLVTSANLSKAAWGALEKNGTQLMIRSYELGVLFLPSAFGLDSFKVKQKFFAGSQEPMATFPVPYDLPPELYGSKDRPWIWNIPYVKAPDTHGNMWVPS
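E. coli-derived human Tdp1, 1 nM final. Cpd preinc 15 min RT; substrate 15 nM final, 5 min RT; AS bead mix 10 ug/ml final, 10 min RT. Signal loss = tyrosine-FITC cleavage. No-enzyme wells = max signal.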
IL-1B inflam inh – blocks inflammasome-driven IL-1 beta release | THP-1 LPS/ATP IL-1B secretion, AlphaLISA, 16 h; hits give low values | activity change, % at 57.5 µM | hit rate 4.7% among 360,000; in the data active = activity change below about -50%; inconclusive = mostly about -30% to -49%
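THP-1 cells pretreated 1 hr with compounds (up to 57.5 uM final), then stimulated with LPS (250 ng/mL final) plus ATP (1.25 mM final); secreted IL-1B measured by AlphaLISA after 16 hr, decreased signal indicating inhibition.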
The depositor's hits bear a star; ? = inconclusive; · = no result given; [ ] = another dose, or the depositor's remark. An excerpt weighted towards active compounds, which were near 19% of everything screened. Unless noted, calls come from the whole dose curve; as a rule, active = well fitted curve in the direction sought with a large enough effect; inconclusive = small, poorly fitted or top-dose-only effect, or another doubt; inactive = no such curve, though single readings can be large; an effect the other way counts as inactive or inconclusive. % is set by controls: 0 for no effect and ±100 for the full control effect.

SMILES	Giardia killer	TDP1 cell CPT	ELG1 repair inh	DT40 TDP1 no CPT	TDP1 block	IL-1B inflam inh
O=C(NCc1ccco1)C12CN(Cc3ccccc3)CC1C(c1cccc([N+](=O)[O-])c1)=NO2 (stereo unspecified)	?	?	-23%	18µM*	10%	-25
CCOC(=O)N1CCC(N(CCN(C)C)C(=S)Nc2cc(Cl)ccc2C)CC1	38	-6%	-15%	-4%	-1%	37
Cc1[nH]n(-c2ccccc2)c(=O)c1C(=O)c1ccc(Cl)cc1	0	?	?	?	4%	77
CCc1c(C)sc2c1CCN(C(=O)Nc1cc(Cl)c(OC)cc1OC)C2c1ccccc1 (stereo unspecified)	·	?	·	26µM*	6%	·
COc1ccc(NC(=O)Cn2nnc(-c3ccccc3)c2COc2ccc3ccccc3c2)cn1	·	21µM*	·	23µM*	·	-10
O=C(N/N=C/C=C\c1ccco1)c1ccccn1	10	9.2µM*	?	16µM*	·	-5
Cc1ccc(NC(=O)c2sc3ncn(CC(=O)N4CCN(c5ccccn5)CC4)c(=O)c3c2C)cc1	·	-14%	·	?	·	19
O=C(Nc1cccc(C(F)(F)F)c1)Nc1nnc([C@H]2C[C@H](O)[C@@H](CO)O2)s1	·	?	·	-24%	·	1
Cc1cc(N2CCN(C)CC2)nc2ccc(NC(=O)c3cccnc3Cl)cc12	8	-12%	-1%	5%	4%	-21
CC(C)c1ccc(CN2CCC2(C)C(=O)Nc2ccc3c(c2)OCO3)cc1 (stereo unspecified)	·	?	·	8.2µM*	·	21
O=c1ccc(=O)n(-c2ccccc2)[nH]1	-5	16µM*	7%	?	6%	-6
S=C(Nc1ccccc1)Nc1ccc(Br)cc1	5	16µM*	-13%	21µM*	-8%	9
Cc1ccc(-c2nc(-c3ccccn3)no2)cc1[N+](=O)[O-]	?	?	?	23µM*	·	3
Cc1ccc(/C=C/C(=O)N(Cc2cccs2)C2CCS(=O)(=O)C2)cc1 (stereo unspecified)	7	?	2%	21µM*	1%	-27
CCO[C@H]1OC(C(=O)N2CCOCC2)=C[C@@H](c2ccc(C(F)(F)F)cc2)[C@@H]1CCCO	14	0.52µM*	2%	?	4%	-3
CC1=CC(=NOC(=O)/C=C/c2ccccc2)C=C(C)C1=O	-12	21µM*	4%	13µM*	11%	-65*
COc1ccc(C2=NS(=O)(=O)N(C)C(C(=O)NCc3ccccc3)=C2)cc1OC	-28	?	?	?	-9%	-11
COCCn1c(C)cc(C(=O)COC(=O)c2ccc3c(c2)NC(=O)CS3)c1C	8	-26%	?	?	7%	?
CC(C)(C)SCCNC(=O)c1ccc(Cl)c([N+](=O)[O-])c1	-11	?	?	16µM*	-6%	?
O=C(COc1ccc(S(=O)(=O)N2CCOCC2)cc1Cl)NC1CC1	-16	-6%	25%	-22%	0%	30
CC(=O)Nc1ccc(Nc2nc(C)c([N+](=O)[O-])c(Nc3ccccc3)n2)cc1	-10	23µM*	15µM*	18µM*	6%	-24
CC(C)NC(=O)C1CCCN(c2ncnc3c2nc2n3CCCCC2)C1 (stereo unspecified)	·	?	·	?	-1%	·
O=C(O)Cn1nnc(-c2ccccc2)c1COc1ccccc1	·	-1%	·	-6%	·	8
COCc1ccc(CN2CCOc3c(cc(-c4cc(C)c5cccc(OC)c5n4)cc3OC)C2)o1	·	-5%[9.04 µM]	·	21µM*	·	·
COc1cc(OC)c(NC(=O)c2noc3c2CSc2ccccc2-3)cc1Cl	·	-7%	·	-14%	0%	·
SMILES	Giardia killer	TDP1 cell CPT	ELG1 repair inh	DT40 TDP1 no CPT	TDP1 block	IL-1B inflam inh
CN(CC(=O)Nc1ccc(S(=O)(=O)N2CCOCC2)cc1)Cc1ccc(F)cc1	18	?	1%	?	1%	0
Cc1cc(C)c2c(n1)sc1c(N3CCN(C)CC3)ncnc12	1	?	?	13µM*	·	·
O=C(c1cnc(Cl)c(Cl)c1)N1CCN(S(=O)(=O)c2ccc3ccccc3c2)CC1	10	?	1%	16µM*	4%	-102*
CCCOc1ncnc2c1[nH]c1ccc(C)cc12	4	?	?	9.2µM*	0%	-14
Cc1cc(Cl)c(S(N)(=O)=O)cc1OCC(=O)NC1CCCCC1	-9	-21%	-14%	-17%	5%[56.1 µM]	-4
CC(C)(C)C1CCC(OC(=O)CN2CCCCC2)CC1 (stereo unspecified)	-8	6%	16%	-26%	-1%	5
O=C1NC[C@H](CCCCN2C[C@H](Cc3ccccc3)N(Cc3ccccc3)C(=O)C2=O)N(CCC2CCCCC2)C1=O	·	-6%	·	18µM*	·	23
COc1ccc(C2NC(=O)c3ccccc3N2)cc1COc1ccc(NC(C)=O)cc1 (stereo unspecified)	·	·	·	·	-6%	·
CCCCCCNC(=O)Cc1ccc(Br)cc1	7	0%	6%	-8%	0%	-3
CCOC(=O)c1[nH]ncc1CN1CCCC(C(=O)c2ccc(SC)cc2)C1 (stereo unspecified)	13	-2%	9%	-45%	-3%	-15
Cc1ccc2c(c1)N=C(c1ccccc1)CC(C(Cl)Cl)=N2	5	?	?	?	5%	?
CC1=NOC(=O)/C1=C\c1ccc(-c2cc(Cl)ccc2Cl)o1	47	?	?	?	·	-55*
Cn1ccsc1=NC(=O)c1ccc([N+](=O)[O-])o1	-93*	18µM*	-10%	?	6%	-29
CCOC(=O)/C(=N\O)C1=NC(C)(C)Cc2ccccc21	3	6%	-5%	15%	4%	-4
O=C(CNCc1ccc(Cl)cc1)Nc1ccc(C(=O)N2CCCCC2)cc1	14	-17%	3%	-27%	0%	-12
Cn1c(SCC(=O)NC2CCCCC2)nnc1C(F)(F)F	·	1%	·	5%	·	-17
CC(C)c1c(C#N)c(N)nc(SCC(=O)c2cc3ccccc3oc2=O)c1C#N	43	?	-13%	?	1%	-9
COc1cccc(-c2cnc(C(O)c3ccc(Cl)cc3)[nH]2)c1 (stereo unspecified)	·	26µM*	·	?	·	35
Cc1ccc(-c2nc3n(n2)C(c2ccccc2C)C=C(c2ccc(Cl)cc2)N3)cc1 (stereo unspecified)	·	?	·	23µM*	5%	·
COc1ccccc1C(=O)Nc1cccc(C(=O)OCc2cc(=O)n3c4c(sc3n2)CCCC4)c1	·	?	·	?	4%	·
O=C1S/C(=C\c2ccc(N3CCOCC3)o2)C(=O)N1c1ccccc1	19	1.6µM*	?	8.2µM*	5%	-104*
